Source: PubChem BioAssay (Broad Institute)
IDE exosite inh: exo-site inhibitors of human insulin-degrading enzyme; z-score at 20 µM; AID 1259349; actives 6.3% (n = 17,000); purified IDE, FL-6b probe fluorescence polarization; active compounds read low; P14735;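 active means z-score of -3 or lower, meaning strong loss of probe binding signal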;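 further: His-tagged human IDE residues 42-1019 made in E. coli with 30 nM FL-6b probe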
Target sequence (P14735 42-1019 limits assumed): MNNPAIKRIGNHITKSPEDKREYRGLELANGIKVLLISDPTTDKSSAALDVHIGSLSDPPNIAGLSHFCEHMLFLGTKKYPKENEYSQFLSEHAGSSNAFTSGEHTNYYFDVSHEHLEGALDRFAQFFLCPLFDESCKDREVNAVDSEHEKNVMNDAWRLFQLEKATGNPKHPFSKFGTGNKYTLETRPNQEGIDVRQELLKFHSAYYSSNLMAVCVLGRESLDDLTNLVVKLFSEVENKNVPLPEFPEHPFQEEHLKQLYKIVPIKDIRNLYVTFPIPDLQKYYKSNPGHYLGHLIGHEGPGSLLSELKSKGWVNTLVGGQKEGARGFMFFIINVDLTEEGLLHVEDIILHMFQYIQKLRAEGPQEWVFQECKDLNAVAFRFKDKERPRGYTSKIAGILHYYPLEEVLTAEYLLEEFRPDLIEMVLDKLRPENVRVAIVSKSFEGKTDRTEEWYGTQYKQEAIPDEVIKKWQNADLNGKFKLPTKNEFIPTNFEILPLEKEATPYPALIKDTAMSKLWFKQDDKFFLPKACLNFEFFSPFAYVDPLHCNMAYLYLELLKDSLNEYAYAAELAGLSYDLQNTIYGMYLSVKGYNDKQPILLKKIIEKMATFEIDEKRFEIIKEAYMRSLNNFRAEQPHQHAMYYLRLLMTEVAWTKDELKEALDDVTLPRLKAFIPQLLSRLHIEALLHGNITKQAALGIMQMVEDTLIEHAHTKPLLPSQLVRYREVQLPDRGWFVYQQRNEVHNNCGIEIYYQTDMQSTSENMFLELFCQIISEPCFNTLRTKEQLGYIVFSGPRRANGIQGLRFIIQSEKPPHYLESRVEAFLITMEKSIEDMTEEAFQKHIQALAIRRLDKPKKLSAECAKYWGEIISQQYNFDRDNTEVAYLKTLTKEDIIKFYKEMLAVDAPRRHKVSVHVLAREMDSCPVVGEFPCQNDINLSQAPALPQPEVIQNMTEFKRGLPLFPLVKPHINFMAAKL
* = called active by the depositor; ! = repeats disagree. The full list was thinned out, with hits kept by preference.

SMILES | IDE exosite inh
COc1ccc(-c2ccc([C@@H]3[C@@H](CO)N4C(=O)CN(C(=O)c5cccnc5)C[C@@H]34)cc2)cc1 | 0.76
CC(=O)N1CCCCN2[C@H](CO)[C@@H](c3ccc(-c4ccc(C)cc4)cc3)[C@@H]2C1 | 1.5
C[C@H](CO)N1C[C@H](C)[C@H](CN(C)Cc2ccc(C(=O)Nc3ccccc3N)cc2)OCc2cnnn2CCCC1=O | 0.7
C/C=C/c1ccc([C@@H]2[C@@H](CN(CC)C(=O)CN(C)C)N(C(C)=O)[C@H]2CO)cc1 | 0.65
CCCNC(=O)N1[C@H](CO)[C@H](c2ccc(-c3ccccc3)cc2)[C@@H]1CNC(C)=O | 4.3
C[C@H]1CC(=O)N[C@@H](c2ccccc2)C/C=C\C[C@H](c2ccccc2)NC1=O | -0.41
O=C(c1cc2c(c(-c3cccc(Br)c3)n1)[C@@H](CCO)NC2)N1CCCCC1 | 1
CC(C)NC(=O)NCC[C@H]1CC[C@@H](NS(=O)(=O)c2ccc(Oc3ccccc3)cc2)[C@H](CO)O1 | 0.58
O=C(NC1CCCC1)N1CC(=O)N2[C@@H](CO)[C@H](c3ccc(/C=C/c4ccccc4)cc3)[C@@H]2C1 | -6.5*
O=C1[C@H](Cc2ccc(F)cc2)CCn2cc(nn2)COC[C@H]2CCCN12 | 0.2
N#C[C@H]1[C@@H](c2ccccc2C2=CCCC2)[C@@H](CO)N1S(=O)(=O)c1ccccc1 | 5.1
N#C[C@H]1[C@@H](c2ccccc2C2=CCCCC2)[C@@H](CO)N1C(=O)NC1CCCC1 | 2.4
CN1C(=O)c2cc(NC(=O)Cc3cccs3)ccc2OC[C@@H]2O[C@@H](CC(=O)NCC3CCCCC3)CC[C@H]21 | -0.12
O=S(=O)(c1ccccc1)N1CCCCN2[C@H](CO)[C@H](c3ccc(C#Cc4ccccc4)cc3)[C@H]2C1 | 1.9
CC(C)C#Cc1ccc([C@@H]2[C@H](CO)N3CCCCN(C(=O)Nc4ccccc4)C[C@@H]23)cc1 | 3.2
Cc1cccc(-c2ccc([C@@H]3[C@@H](CO)N4CCCCN(C(=O)c5ccc6c(c5)OCO6)C[C@H]34)cc2)c1 | 0.5
O=C(Nc1cccc(F)c1)N1CC(=O)N2[C@H](CO)[C@H](c3ccc(Br)cc3)[C@@H]2C1 | 0.025
O=C(C[C@H]1CC[C@@H](NC(=O)Nc2ccc(C(F)(F)F)cc2)[C@@H](CO)O1)NCc1cccc(F)c1 | 1.5
Cc1ccccc1-c1ccc([C@H]2[C@H]3CN(C(=O)c4cccnc4)CCCCN3[C@H]2CO)cc1 | 0.9
COCC#Cc1ccc([C@@H]2[C@@H](C#N)N(C(=O)Cc3ccccc3)[C@@H]2CO)cc1 | 0.44
COc1cccc(-c2ccc([C@H]3[C@@H](CO)N(C(=O)Cc4ccncc4)[C@H]3C#N)cc2)c1 | -4.8*
Cc1cccc(S(=O)(=O)N2CCCCN3[C@H](C2)[C@H](c2ccc(C#C[C@H](C)O)cc2)[C@@H]3CO)c1 | 2
CN(C)C(=O)c1ccc(-c2ccc([C@H]3[C@H](CO)N4CCCCN(C(=O)C5CC5)C[C@@H]34)cc2)cc1 | -5*
COc1ccccc1-c1ccc([C@@H]2[C@H](CO)N3CCCCN(S(=O)(=O)c4cn(C)cn4)C[C@@H]23)cc1 | -13*
O=C(NC1CCCCC1)N1CC(=O)N2[C@H](CO)[C@H](c3ccc(/C=C/c4ccccc4)cc3)[C@@H]2C1 | -10*
SMILES | IDE exosite inh
COc1ccc(-c2ccc([C@@H]3[C@@H](CO)N(C(=O)c4cccnc4)[C@H]3C#N)cc2)cc1 | 4.5
O=C(C1CCCC1)N1CC(=O)N2[C@H](CO)[C@@H](c3ccc(C#CC4CCCC4)cc3)[C@H]2C1 | 1.1
Cc1ccccc1S(=O)(=O)N1CCCCN2[C@H](CO)[C@H](c3ccc(C#CCN(C)C)cc3)[C@@H]2C1 | 0.014
O=C(Nc1cccc(F)c1)N1[C@@H]2CNC[C@H]1C2c1ccc(-c2cccnc2)cc1 (stereo not given in full) | -2
CCCC(=O)N1CC2(CCN(S(=O)(=O)CC)CC2)c2c(n(C)c3cc(OC)ccc23)[C@@H]1CO | -1.1
O=C(c1cccc(F)c1)N1CC(=O)N2[C@H](CO)[C@@H](c3ccc(-c4ccccc4)cc3)[C@@H]2C1 | -0.16
N#C[C@@H]1[C@@H](c2ccccc2-c2ccccc2)[C@@H](CO)N1C(=O)NC1CCCC1 | 1
COc1ccc(C#Cc2ccc([C@H]3[C@@H](CO)N4C(=O)CN(C(=O)c5ccncc5)C[C@@H]34)cc2)cc1 | 0.67
C/C=C/c1ccc([C@H]2[C@@H](CO)N3CCCCN(C(=O)Nc4cc(F)ccc4F)C[C@H]23)cc1 | 0.077
COc1cc(CN2CC3(CCN(S(=O)(=O)c4cn(C)cn4)CC3)c3c(n(C)c4cc(OC)ccc34)[C@@H]2CO)cc(OC)c1 | 0.0077
N#C[C@@H]1[C@H](c2ccc(-c3ccccc3F)cc2)[C@H](CO)N1C(=O)C1CCC1 | 0.44
N#C[C@@H]1[C@@H](c2ccc(-c3ccncc3)cc2)[C@@H](CO)N1C(=O)Cc1ccccc1 | 2
Cc1cccc(-c2ccc([C@H]3[C@@H](CO)N4CCCCN(Cc5ccncc5)C[C@@H]34)cc2)c1 | -5.8*
CN1C(=O)c2cc(NC(=O)Cc3cccs3)ccc2OC[C@@H]2O[C@H](CC(=O)NCCCN3CCOCC3)CC[C@H]21 | 0.06
CC(C)NC(=O)N1CCCCN2[C@H](C1)[C@@H](c1ccc(C#Cc3ccccc3F)cc1)[C@@H]2CO | -5.2*
O=C(C1CCC1)N1CC(=O)N2[C@H](CO)[C@H](c3ccc(C#Cc4cccc(F)c4)cc3)[C@H]2C1 | -10*
COc1cccc(-c2ccc([C@@H]3[C@H]4CN(S(=O)(=O)c5cccs5)CCCCN4[C@H]3CO)cc2)c1 | 4.2
COc1ccc2c3c(n(C)c2c1)[C@H](CO)NCC31CCN(Cc2cc(F)ccc2F)CC1 | -0.37
N#C[C@H]1[C@H](c2ccc(-c3cccc(F)c3)cc2)[C@@H](CO)N1c1nc(-c2ccccc2)cs1 | 0.24
O=C(Nc1cccc(F)c1)N1CC(=O)N2[C@H](C1)[C@@H](c1ccc(Br)cc1)[C@@H]2CO | -0.8
OC[C@@H]1[C@@H](c2ccc(-c3ccc(F)cc3)cc2)[C@H]2CN(Cc3cccnc3)CCCCN12 | 0.73
O=C(c1ccncc1)N1CC(=O)N2[C@H](C1)[C@@H](c1ccc(-c3cccnc3)cc1)[C@@H]2CO | -3.2*
C/C=C/c1ccc([C@@H]2[C@H](CO)N[C@H]2CNC(=O)c2ccccc2F)cc1 | -0.092
C[C@@H]1CCCCO[C@H](CN(C)S(=O)(=O)c2cn(C)cn2)[C@@H](C)CN([C@@H](C)CO)C(=O)c2cc(NC(=O)Nc3cccc4ccccc34)ccc2O1 | -0.62
CS(=O)(=O)N1CCCCN2[C@H](C1)[C@@H](c1ccc(C#Cc3ccccn3)cc1)[C@@H]2CO | -3.3*
O=C(Nc1ccccc1F)N1CCCCN2[C@@H](CO)[C@H](c3ccc(C#Cc4cccnc4)cc3)[C@@H]2C1 | -4.7*
C/C=C/c1ccc([C@H]2[C@@H](CO)N(S(C)(=O)=O)[C@H]2CN(CCC)C(C)=O)cc1 | -0.44
O=C(c1ccccc1F)N1CC(=O)N2[C@@H](CO)[C@@H](c3ccc(C#Cc4ccccc4)cc3)[C@@H]2C1 | -1.2
CCc1csc(N2[C@H](C#N)[C@@H](c3ccc(-c4cccc(F)c4)cc3)[C@@H]2CO)n1 | 3.4
O=C(C[C@@H]1CC[C@H]2[C@@H](COC[C@@H](O)CN2S(=O)(=O)c2cccc(Cl)c2)O1)N1CCOCC1 | 1.5
